Sampled rows, rich in hits. Any-hit rate of the full collection: about 0.97%.
CCT modulator: High-Throughput Screening for Modulators of Cytosolic Chaperonin Activity. AID 651819, 2012. purified chaperonin ATPase assay, HTRF ADP detection, 30 min. 0.3% of 360,000 active. activity change, % (test concentration not listed), hits read low; in the data active means activity change below about -30%
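Enzyme 40 or 20 nM (batch-dependent) in Tris pH 7.4/KCl/MgCl2/DTT; cpd 76 uM single point; ATP 10 uM; 30 min 37 °C; Transcreener ADP HTRF detection, 30 min RT; ratio 665/615.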
Eya2 inh: qHTS Assay for Inhibitors of the Phosphatase Activity of Eya2. Protein phosphatase EYA2 (Homo sapiens), O00167. recombinant Eya2, OMFP fluorescence dephosphorylation (OMFP is methylfluorescein phosphate). Potency, µM (top dose mostly 76.9 µM), inactives show at the top dose activity, negative = inhibition, actives largely listed as inhibitors. 0.006% of 330,000 active. AID 488837, 2010; active means well fitted inhibition curve with a large enough effect; inconclusive means small, poorly fitted or top-dose-only effect, or effect the other way; further: potency means the concentration at half of the fitted maximal effect
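Eya2 (0.2 uM) preincubated 10 min at ambient with compound, then OMFP substrate added at 50 uM; 10 min reaction in 50 mM HEPES pH 7.5, 50 mM NaCl, 5 uM MgCl2, 0.05% BSA, 1 mM DTT. Fluorescence read at Ex 485/Em 525 nm.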
PI4K2A inh: qHTS for small molecular inhibitors of PI4K2A. activity change, negative = inhibition, % at 76.9 µM. 0.13% of 420,000 active. purified PI4K2A, ADP-Glo luminescence, 1 h; hits give low values. AID 1346378, 2018. Phosphatidylinositol 4-kinase type 2-alpha (Homo sapiens), Q9BTU6; in the data active means activity change below about -50%; inconclusive means mostly about -30% to -49%;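 further: -100% = wells without enzyme as full effect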
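ADP-Glo luminescence measured ADP generated by PI4K2A enzyme (4 ug/mL before mixing) with 1.2 mM PI substrate (pre-mix) and 300 microM ATP (pre-mix). Tris pH7.5 buffer with MgCl2, Triton X-100; 1 h reaction at ambient temperature.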
CtBP-E1A blk: qHTS Assay for Inhibitors of the CtBP/E1A Interaction. AID 651724, 2012. AlphaScreen GST-E1A/His-CtBP binding, 1536-well; hits give low values. 0.49% of 340,000 active. activity change, % (no concentration beside the values). CtBP / adenovirus E1A interaction (AlphaScreen)
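Protein mix (5X: 125 nM each GST-E1A, His-CtBP) was incubated with pinned compound 2 h at 37 deg C in dark, in 50 mM Tris pH 8.0 buffer with 300 mM NaCl. Glutathione donor and nickel acceptor beads followed; AlphaScreen signal read after 1 h.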
Six1-Eya2 blk: qHTS Assay for Inhibitors of the Six1/Eya2 Interaction; 0.56% of 360,000 active; activity change, % (test concentration not listed); AlphaScreen GST-Six1/His-Eya2 binding, biochemical; hits give low values; AID 651725, 2012; Homeobox protein SIX1 (Homo sapiens) + Protein phosphatase EYA2 (Homo sapiens), …
Target sequence (O00167 whole entry, looked up): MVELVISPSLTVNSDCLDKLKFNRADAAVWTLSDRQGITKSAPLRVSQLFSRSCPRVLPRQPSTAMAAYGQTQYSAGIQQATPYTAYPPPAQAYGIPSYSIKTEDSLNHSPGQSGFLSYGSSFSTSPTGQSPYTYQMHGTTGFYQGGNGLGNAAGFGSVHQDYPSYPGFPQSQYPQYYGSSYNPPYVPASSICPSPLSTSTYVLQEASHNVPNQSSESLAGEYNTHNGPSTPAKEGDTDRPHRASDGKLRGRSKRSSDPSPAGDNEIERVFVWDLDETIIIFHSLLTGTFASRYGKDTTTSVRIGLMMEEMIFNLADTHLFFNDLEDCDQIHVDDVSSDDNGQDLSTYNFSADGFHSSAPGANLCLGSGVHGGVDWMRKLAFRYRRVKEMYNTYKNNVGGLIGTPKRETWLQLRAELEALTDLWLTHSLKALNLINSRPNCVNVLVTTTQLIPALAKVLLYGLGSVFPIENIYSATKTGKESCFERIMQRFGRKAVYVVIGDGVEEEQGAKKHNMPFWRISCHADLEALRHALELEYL
Target sequence (Q15475 whole entry, looked up): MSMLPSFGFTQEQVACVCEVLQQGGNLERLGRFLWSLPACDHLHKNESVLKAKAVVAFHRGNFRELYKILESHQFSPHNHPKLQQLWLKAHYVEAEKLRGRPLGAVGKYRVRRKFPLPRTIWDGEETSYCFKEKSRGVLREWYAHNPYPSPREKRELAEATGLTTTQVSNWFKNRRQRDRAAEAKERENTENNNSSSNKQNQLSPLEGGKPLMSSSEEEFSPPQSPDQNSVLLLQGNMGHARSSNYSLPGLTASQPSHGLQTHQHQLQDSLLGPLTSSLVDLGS
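Compounds are tested against tagged Six1 and Eya2 proteins bridged by glutathione donor and nickel acceptor beads; after a one-hour incubation at 37 °C without light, AlphaScreen emission is recorded.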
Active calls of the source: *. Unless noted, no stated cut-off is given here; in the data, active means activity change below about -65%; inconclusive means mostly about -30% to -63%; inactive means weaker than that. Unless noted, on the % scale 0 is the no-effect control and ±100 the full control effect.

What do the screens show for `O=c1cc(-c2ccc(O)cc2)oc2ccccc12`?
CCT modulator: -0.5; Eya2 inh: -3.5%; PI4K2A inh: 0.2; CtBP-E1A blk: -7.5; Six1-Eya2 blk: -13.9

What do the screens show for `Cc1ccc(S(=O)(=O)Nc2ccc3c(c2)C(=O)N([C@H](C)CO)C[C@H](C)[C@H](CN(C)C(=O)Nc2cccc4ccccc24)OCCCC[C@@H](C)O3)cc1`?
CCT modulator: -30.9*; PI4K2A inh: -3.7; CtBP-E1A blk: -2.5; Six1-Eya2 blk: -12.4

How did CCNC(=O)CN1C(=O)NC2(CCCc3cc(OC)ccc32)C1=O (configuration not stated) do in these assays?
CCT modulator: -2.0; Eya2 inh: -8.2%; PI4K2A inh: 4.3; CtBP-E1A blk: 9.6; Six1-Eya2 blk: 6.8

How did COc1cc(-c2nnc(SCC(=O)NC(C)C)o2)cc(OC)c1OC do in these assays?
PI4K2A inh: -9.0

Results for COc1ccc(Nc2ccc(S(=O)(=O)N3CCCCCC3)cc2[N+](=O)[O-])cc1 ?
CCT modulator: -3.7; Eya2 inh: -7.5%; PI4K2A inh: -4.3; CtBP-E1A blk: -66.0*; Six1-Eya2 blk: inconclusive

How did CCc1ccc(NC(=O)Cn2c(=O)n(CCCCC(=O)NCCc3ccc(Cl)cc3)c(=O)c3ccccc32)cc1 do in these assays?
PI4K2A inh: -3.1

Results for COc1ccccc1OCCn1nnc2ccccc21 ?
CCT modulator: -55.1*; Eya2 inh: -7.9%; PI4K2A inh: 1.3; CtBP-E1A blk: 4.7; Six1-Eya2 blk: 9.6

What do the screens show for `CCCCNCCCCOc1ccccc1`?
CCT modulator: -90.2*; Eya2 inh: 6.3%; PI4K2A inh: -6.5; CtBP-E1A blk: 2.6; Six1-Eya2 blk: 3.2

What do the screens show for `O=C(NCc1cccc(Cl)c1)C1CCCN(c2ncnc3onc(-c4ccc(F)cc4)c23)C1` (configuration not stated)?
PI4K2A inh: -2.8

How did COCCNc1nc2cc(-c3ccc(F)cc3)sc2c(=O)n1C do in these assays?
CCT modulator: 0.9; PI4K2A inh: 1.8; CtBP-E1A blk: 1.3; Six1-Eya2 blk: 4.4

What do the screens show for `COc1cccc(NC2=C(NCCO)C(=O)c3ccccc3C2=O)c1`?
CCT modulator: -2.0; Eya2 inh: 1.8%; PI4K2A inh: -28.1; CtBP-E1A blk: inconclusive; Six1-Eya2 blk: inconclusive

What do the screens show for `CC(=O)C1=C(C)OC2(O)c3ccccc3C(=O)C12O` (configuration not stated)?
CCT modulator: 1.9; Eya2 inh: -6.3%; PI4K2A inh: -53.8*; Six1-Eya2 blk: -1.8

Results for CC(=NNC(=O)c1ccncc1)c1ccccc1O ?
CCT modulator: -1.5; PI4K2A inh: 1.9; CtBP-E1A blk: -75.0*; Six1-Eya2 blk: -70.6*

Results for Cc1ccc(S(=O)(=O)Nc2cccc3ncccc23)cc1 ?
CCT modulator: -3.3; Eya2 inh: -1.3%; PI4K2A inh: 0.0; CtBP-E1A blk: -9.6; Six1-Eya2 blk: 4.2

How did O=C(Nc1cccc(O)c1)c1cc(-c2ccc3c(c2)OCO3)on1 do in these assays?
CCT modulator: 1.2; Eya2 inh: 0.8%; PI4K2A inh: -71.6*; CtBP-E1A blk: 0.0; Six1-Eya2 blk: 20.7

How did CN1CCN(N)CC1 do in these assays?
PI4K2A inh: -3.6

How did O=C1NCCCC1C(=O)N/N=C/c1ccc([N+](=O)[O-])cc1 (configuration not stated) do in these assays?
CCT modulator: 1.4; Eya2 inh: inconclusive; PI4K2A inh: 2.9; Six1-Eya2 blk: 3.3

What do the screens show for `COc1ccc(-c2nc3ccccn3c2Cl)cc1`?
CCT modulator: -2.0; Eya2 inh: 9.3%; PI4K2A inh: -51.7*; CtBP-E1A blk: 3.0; Six1-Eya2 blk: -2.8

Results for Cc1cc(=O)n(-c2ccc(C(=O)O)cc2)[nH]1 ?
CCT modulator: -0.1; Eya2 inh: 9.0%; PI4K2A inh: -56.3*; CtBP-E1A blk: 9.5; Six1-Eya2 blk: -14.5

What do the screens show for `CC1CCN(C(=O)c2cc3ccccc3o2)CC1`?
CCT modulator: -35.9*; Eya2 inh: 1.3%; PI4K2A inh: 9.9; CtBP-E1A blk: 7.2; Six1-Eya2 blk: 4.8

How did CCCC1CCC2(CC1)CCC2OC(=S)Nc1ccc(Cl)cc1 (configuration not stated) do in these assays?
PI4K2A inh: 2.3

How did CC(=O)NC1=C(NC2CCS(=O)(=O)C2)C(=O)c2ccccc2C1=O (configuration not stated) do in these assays?
CCT modulator: -44.2*; Eya2 inh: 1.7%; PI4K2A inh: -6.1; CtBP-E1A blk: -3.4; Six1-Eya2 blk: 0.9

What do the screens show for `O=C(N/N=C/c1cc([N+](=O)[O-])ccc1O)C1CC1`?
CCT modulator: -1.7; Eya2 inh: 1.6%; PI4K2A inh: 6.8; CtBP-E1A blk: -25.8; Six1-Eya2 blk: -85.3*

Results for CCCc1ncc(C(=O)O)s1 ?
PI4K2A inh: -0.3

How did CCOC(=O)c1cnc(NCc2ccccc2OC)c2ccccc12 do in these assays?
PI4K2A inh: -2.0

Results for O=C(Nc1cccc(-c2cnc3ccccc3n2)c1)c1ccco1 ?
CCT modulator: 0.3; Eya2 inh: -3.8%; PI4K2A inh: 8.5; CtBP-E1A blk: -7.4; Six1-Eya2 blk: -23.0

How did Cc1ccc(-c2nnc(N3CCC(C)CC3)c3ccccc23)cc1C do in these assays?
CCT modulator: -43.1*; Eya2 inh: 4.3%; PI4K2A inh: -1.9; CtBP-E1A blk: -8.8; Six1-Eya2 blk: -1.7

What do the screens show for `Nc1c(S(=O)(=O)c2ccccc2)c2nc3ccccc3nc2n1/N=C/c1cccc(O)c1`?
CCT modulator: -0.1; Eya2 inh: -1.1%; PI4K2A inh: -10.0; CtBP-E1A blk: -84.3*; Six1-Eya2 blk: -74.6*

What do the screens show for `CCC(=O)Oc1ccc(-c2nc(-c3cccnc3)no2)cc1`?
CCT modulator: -5.2; Eya2 inh: 16.2%; PI4K2A inh: -55.2*; CtBP-E1A blk: -0.3; Six1-Eya2 blk: -14.9

What do the screens show for `COc1ccc2nc(C)cc(SCC(=O)N/N=C/c3ccccc3)c2c1`?
CCT modulator: -2.3; Eya2 inh: 0.9%; PI4K2A inh: -0.6; CtBP-E1A blk: -20.8; Six1-Eya2 blk: inconclusive

How did COc1ccc(/C=C\c2nc(=O)c3ccccc3o2)cc1 do in these assays?
CCT modulator: -4.7; Eya2 inh: 14.0%; PI4K2A inh: 8.2; CtBP-E1A blk: -68.7*; Six1-Eya2 blk: 14.7
